Where “and” joins values, the source holds several entries; their conditions need not be identical. Identical values can stand only once. Results filed as inconclusive are left out. Calls of active or inactive are those of the source. Unless noted, calls follow the shape of the dose curve; as a rule, active = well fitted curve in the direction sought with a large enough effect; inconclusive = small, poorly fitted or top-dose-only effect, or another doubt; inactive = no such curve, though single readings can be large; an effect the other way counts as inactive or inconclusive.
Legend:
[1] = Cell Viability - SK-N-SH (AID 435; calls by dose curve;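 also: potency is read from the fitted curve at half-maximal effect; compound exposure lasted 40 h at 37 °C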); conditions: SK-N-SH neuroblastoma cell viability qHTS
Outline: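 CellTiter-Glo ATP luminescence, 20 min RT read; cells pre-plated 5 hr, compound 40 hr at 37 °C, 1500 cells/well, complete medium. Normalized DMSO = 0, 100 uM tamoxifen = 100% inhibition; Hill-fit AC50.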

[2] = Cell Viability - N2a (AID 540); conditions: N2a mouse neuroblastoma cell viability; at 92.2 µM (top of the series);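 also: plate controls were DMSO alone for no effect and tamoxifen control for full effect; nearly all actives have a fitted effect of over 45% in size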
Outline: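 Mouse neuroblastoma N2a cells, 1500/well, exposed to compounds 40 h at 37 °C in complete medium. Viability measured as cellular ATP by CellTiter-Glo luminescence; AC50 from Hill fits of concentration-response.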

[3] = Cell Viability - SH-SY5Y (AID 544); conditions: SH-SY5Y neuroblastoma cell viability; viability change, negative = cytotoxic: at 92.2 µM (top of the series); also: nearly all actives have a fitted effect of over 55% in size
Outline: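 SH-SY5Y human neuroblastoma cells (1500/well) incubated 5 h, then compound-treated 40 h at 37 °C in complete medium. Viability read as intracellular ATP by CellTiter-Glo luminescence after 20 min; AC50 from Hill-equation fits of qHTS concentration-response.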

[4] = Cellular Toxicity (caspase-3) HepG2 (AID 654); conditions: HepG2 caspase-3 activation, luminescence, 0% = DMSO only, 100% = tamoxifen; series mostly up to 92.2 µM;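 also: cells exposed to compound for 16 hours before reading; 0% = DMSO alone and 100% = caspase signal from 100 µM tamoxifen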
Outline: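 HepG2 cells (1500/well) were treated 16 h at 37 °C in complete medium, then caspase 3/7 activity was read by Caspase-Glo luminescence. Data were normalized to DMSO and 100 uM tamoxifen; AC50 came from Hill-equation fits of qHTS concentration-response.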

[5] = Cellular Toxicity (caspase-3) Hek293 (AID 664); conditions: HEK293 caspase-3 activation, DMSO = 0%, 100 µM tamoxifen = 100%; series mostly up to 92.2 µM;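 also: cells exposed to compound for 16 h at 37 °C before readout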
Outline: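 HEK293 cells in complete medium treated 16 h at 37 °C, then Caspase-Glo 3/7 luminescence read after 20 min at room temperature. Normalized to DMSO and 100 uM tamoxifen; AC50 from Hill fit of concentration-response.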

[6] = Cellular Toxicity (caspase-3) NIH 3T3 (AID 666); conditions: NIH 3T3 caspase-3 activation, apoptosis/toxicity, 0% DMSO, 100% is 100 µM tamoxifen; series mostly up to 92.2 µM;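 also: caspase signal read after 16 h compound exposure; 0% = DMSO basal and 100% = 100 µM tamoxifen stimulation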
Outline: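 Mouse NIH 3T3 fibroblasts (1000/well) treated 16 h at 37 C; caspase-3/7 activity measured by Caspase-Glo 3/7 luminescence after 20 min. Normalized to DMSO and 100 uM tamoxifen; AC50 from Hill fits.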

[7] = Cell Viability - LYMP1-002 - Assay at 16 hr (AID 948); conditions: LYMP1-002 lymphoblastoid cell viability; series mostly up to 92.2 µM;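 also: 0% = DMSO alone and full effect = 92 µM tetraoctylammonium bromide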
Outline: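 LYMP1-002 human lymphoblastoid cells, 2500/well; 5 hr 37 C; cpd 16 hr 37 C; CellTiter-Glo 30 min RT; luminescence (ATP). Concentration-response, Hill-fit AC50. Pos ctrl tetraoctylammonium bromide.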

[8] = MultiTox-Fluor Cytotoxicity Assay - LYMP1-002 - Live Cells (AID 955); conditions: LYMP1-002 lymphoblastoid live-cell protease fluorescence viability; series mostly up to 46.1 µM;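 also: cells exposed to compound for 16 hours; % is scaled to controls: 0 for no effect and ±100 for the full control effect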
Outline: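 Human lymphoblastoid LYMP1-002 cells, 2500/well, treated 16 h at 37 C in complete medium. Live-cell protease activity via GF-AFC fluorescence (Ex/Em 405/510) after 60 min reagent incubation; AC50 from Hill fits.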

[9] = MultiTox-Fluor Cytotoxicity Assay - LYMP1-003 - Live Cells (AID 962); conditions: LYMP1-003 lymphoblastoid cells, MultiTox-Fluor live-cell protease fluorescence; series mostly up to 92.2 µM;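 also: cells exposed to compound for 16 hours at 37 °C; 0% = DMSO only and full loss = 92 µM tetraoctylammonium bromide; cytotoxic hits lower the live-cell protease signal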
Outline: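 LYMP1-003 lymphoblastoid cells, 2500/well in complete medium, treated 16 h at 37 C; live-cell protease cleavage of GF-AFC read by fluorescence (Ex/Em 405/510) after 60 min reagent; AC50 from Hill fits of concentration-response.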

[10] = Cell Viability - LYMP1-003 - Assay at 24 hr (AID 963); conditions: LYMP1-003 lymphoblastoid cell viability; series mostly up to 92.2 µM;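 also: plate controls were DMSO only for no effect and tetraoctylammonium bromide positive control for full effect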
Outline: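 Human lymphoblastoid LYMP1-003 cells, 2500/well, treated 24 h at 37 C in complete medium. Viability read as intracellular ATP by CellTiter-Glo luminescence after 30 min at room temperature; AC50 from Hill-equation fits of qHTS concentration-response.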

[11] = Cell Viability - LYMP2-015 (AID 971); conditions: LYMP2-015 lymphoblastoid cell viability; series mostly up to 92.2 µM; also: nearly all actives have a fitted effect of over 55% in size; also: potency is read from the fitted curve at half-maximal effect
Outline: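 LYMP2-015 human lymphoblastoid cells (2500/well) in complete medium, compound-treated 24 h at 37 C; viability read as cellular ATP by CellTiter-Glo luminescence after 30 min at room temperature. AC50 from Hill-equation fits of qHTS concentration-response data.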

[12] = Cell Viability - LYMP2-025 (AID 976); conditions: LYMP2-025 lymphoblastoid cell viability; series mostly up to 92.2 µM;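 also: plate controls were DMSO only for no effect and tetraoctylammonium bromide control for full effect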
Outline: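 Human lymphoblastoid LYMP2-025 cells, 2500/well, exposed 24 h at 37 C in complete medium in 1536-well qHTS. Viability as cellular ATP by CellTiter-Glo luminescence; AC50 from Hill fits of concentration-response data.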

[13] = Cell Viability - LYMP2-002 (AID 977); conditions: LYMP2-002 lymphoblastoid cell viability, qHTS; series mostly up to 92.2 µM;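 also: compound exposure lasted 24 h at 37 °C; plate controls were DMSO only for no effect and 92 µM tetraoctylammonium bromide for full effect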
Outline: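 Cytotoxicity is scored as concentration-dependent loss of cellular ATP in a human lymphoblastoid line after 24 hr compound treatment at 37 C. AC50 is obtained by modelling concentration-response data with the Hill equation.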

[14] = Cell Viability - LYMP2-006 (AID 978); conditions: LYMP2-006 lymphoblastoid cell viability, qHTS; series mostly up to 92.2 µM;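 also: cells exposed to compound for 24 hours; % is scaled to controls: 0 for no effect and ±100 for the full control effect; nearly all actives have a fitted effect of over 60% in size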
Outline: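 qHTS, 1536-well; 2500 cells/well, 5 hr 37 C; cpd 24 hr 37 C; CellTiter-Glo 30 min RT; luminescence. Tetraoctylammonium bromide pos. ctrl. AC50 via Hill eqn.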

[15] = Cell Viability - LYMP2-008 (AID 980); conditions: LYMP2-008 lymphoblastoid cell viability, qHTS; series mostly up to 92.2 µM; also: nearly all actives have a fitted effect of over 60% in size; also: potency is read from the fitted curve at half-maximal effect; as to activity change, negative = cytotoxicity: % is scaled to controls: 0 for no effect and ±100 for the full control effect
Outline: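 LYMP2-008 lymphoblastoid cells (2500/well) plated 5 h, then treated 24 h at 37 C in complete medium. Viability read as intracellular ATP by CellTiter-Glo luminescence after 30 min at room temperature; AC50 from Hill fits.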

[16] = Cell Viability - LYMP1-002 - Assay at 24 hr (AID 993); conditions: LYMP1-002 lymphoblastoid cells viability; series mostly up to 92.2 µM; also: % is scaled to controls: 0 for no effect and ±100 for the full control effect
Outline: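 Human lymphoblastoid LYMP1-002 cells (2500/well) treated 24 h at 37 °C; viability as intracellular ATP by CellTiter-Glo luminescence. Tetraoctylammonium bromide as positive control; AC50 from Hill-equation fits of qHTS concentration-response.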

[17] = Cell Viability - LYMP1-002 - Assay at 40 hr (AID 994); conditions: LYMP1-002 lymphoblastoid cell viability; series mostly up to 92.2 µM;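 also: 0% = DMSO only and full inhibition = 92 µM tetraoctylammonium bromide; nearly all actives have a fitted effect of over 60% in size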
Outline: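 LYMP1-002 human lymphoblastoid cells (2500/well, complete medium) were treated with compounds for 40 hr at 37 C. Intracellular ATP was measured by CellTiter-Glo luminescence, and AC50 values came from Hill-equation fits of concentration-response data; tetraoctylammonium bromide was the positive control.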

[18] = qHTS assay for small molecule agonists of the antioxidant response element (ARE) signaling pathway measured by Nrf2-dependant transcriptional activity (AID 720636; active = well fitted curve in the direction sought with a large enough effect in the repeat runs; an effect the other way counts as inactive or inconclusive;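 also: HepG2 cells with an ARE-driven luciferase reporter; % of control where 0% means no effect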); conditions: ARE-luc HepG2, Nrf2 luciferase reporter, 16 h; series mostly up to 92.4 µM
Outline: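 Nrf2-dependent transcription is measured in ARE-luc HepG2 cells: compound is applied for 16 hr at 37 C after a 6 hr attachment period, and luciferase activity is quantified by luminescence using ONE-Glo.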

[19] = qHTS assay for small molecule antagonists of retinoid X receptor alpha signaling (AID 588546; active = well fitted inhibition curve with a large enough effect in the signal ratio, with a control signal flat, not every such curve was filed as active; the % refers to the signal ratio;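 also: cells stimulated with 9-cis-retinoic acid as agonist; % is scaled to controls: 0 for no effect and ±100 for the full control effect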); conditions: HEK293T RXRa-UAS-bla, beta-lactamase ratio, antagonist mode; measured here: W530 green channel, cytotoxicity proxy
Outline: (§1)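 Beta-lactamase reporter inhibition, read as CCF4 fluorescence ratio (ex 405, em 460/530 nm) after 2 h at RT. HEK293T UAS-bla cells, 2500/well, were stimulated with 9-cis-RA at 500 or 100 nM final alongside test compound for 18 h at 37 C.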

[20] = target: Retinoic acid receptor RXR-alpha (Homo sapiens) (UniProt P19793); test: as above; conditions: HEK293T RXRa-UAS-bla, beta-lactamase ratio, antagonist mode
Outline: as §1

Retinoic acid receptor RXR-alpha (Homo sapiens), sequence (P19793 whole entry, looked up): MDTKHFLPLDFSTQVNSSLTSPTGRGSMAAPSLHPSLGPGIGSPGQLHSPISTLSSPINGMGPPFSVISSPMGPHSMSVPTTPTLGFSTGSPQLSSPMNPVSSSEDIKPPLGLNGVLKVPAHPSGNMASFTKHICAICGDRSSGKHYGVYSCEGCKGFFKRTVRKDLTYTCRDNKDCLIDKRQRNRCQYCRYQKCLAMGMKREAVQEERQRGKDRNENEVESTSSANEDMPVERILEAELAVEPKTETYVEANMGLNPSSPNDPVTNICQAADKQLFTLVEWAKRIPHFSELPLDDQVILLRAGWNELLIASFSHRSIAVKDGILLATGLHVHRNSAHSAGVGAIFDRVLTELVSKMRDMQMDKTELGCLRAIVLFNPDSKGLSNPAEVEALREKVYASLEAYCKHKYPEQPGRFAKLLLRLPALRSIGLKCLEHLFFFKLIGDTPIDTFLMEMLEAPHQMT

Clc1ccc2ccccc2c1
inactive: Potency [1] > 92 µM | activity change, negative = cytotoxicity [2] 3.7% | Potency [3] | outcome [4] | outcome [5] | outcome [6] | Potency [7] | outcome [8] | Potency [9] | Potency [10] | Potency [11] | Potency [12] | Potency [13] | Potency [14] | Potency [15] | Potency [16] | Potency [17] | outcome [18]

O=C(Cl)/C=C/C(=O)Cl
-3.67%: max response [19]
inactive: Potency [1] > 92 µM | activity change, negative = cytotoxicity [2] 3.07% | Potency [3] | outcome [4] | outcome [5] | outcome [6] | Potency [7] | outcome [8] | Potency [9] | Potency [10] | Potency [11] | Potency [12] | Potency [13] | Potency [14] | Potency [15] | Potency [16] | Potency [17] | max response [20] -3.28% | outcome [18]

C=CC(=C)C
-1.77%: max response [19]
inactive: Potency [1] > 92 µM | activity change, negative = cytotoxicity [2] 4.7% | Potency [3] | outcome [4] | outcome [5] | outcome [6] | Potency [7] | outcome [8] | Potency [9] | Potency [10] | Potency [11] | Potency [12] | Potency [13] | Potency [14] | Potency [15] | Potency [16] | Potency [17] | max response [20] -0.537% | outcome [18]

O=C(Cl)C(Cl)(Cl)Cl
inactive: Potency [1] > 92 µM | activity change, negative = cytotoxicity [2] 4.93% | Potency [3] | outcome [4] | outcome [5] | outcome [6] | Potency [7] | outcome [8] | Potency [9] | Potency [10] | Potency [11] | Potency [12] | Potency [13] | Potency [14] | Potency [15] | Potency [16] | Potency [17] | max response [20] 2.98% | outcome [18]
2.3%: max response [19]

Cc1ccc([N+](=O)[O-])cc1C
-4.65% and -9.04%: max response [19]
inactive: Potency [1] > 92 µM | activity change, negative = cytotoxicity [2] -25% | Potency [3] | outcome [4] | outcome [5] | outcome [6] | Potency [7] | outcome [8] | Potency [9] | Potency [10] | Potency [11] | Potency [12] | Potency [13] | Potency [14] | Potency [15] | Potency [16] | Potency [17] | max response [20] 17.5% and -26.4% | outcome [18]

CC(C)(OO)c1ccccc1
inactive: Potency [1] > 92 µM | activity change, negative = cytotoxicity [2] 3.56% | outcome [4] | outcome [5] | Potency [7] | outcome [8] | Potency [9] | Potency [10] | Potency [12] | Potency [13] | Potency [14] | Potency [16] | Potency [17] | max response [20] 2.62% and 5.92% | outcome [18]
active: viability change, negative = cytotoxic [3] -82.7% | Potency [11] 39.8 µM | Potency [15] 39.8 µM
16% and -6.37%: max response [19]

CC(Cl)Cl
inactive: Potency [1] > 92 µM | activity change, negative = cytotoxicity [2] -11.1% | Potency [3] | outcome [4] | outcome [5] | outcome [6] | Potency [7] | outcome [8] | Potency [9] | Potency [10] | Potency [11] | Potency [12] | Potency [13] | Potency [14] | Potency [15] | Potency [16] | Potency [17] | max response [20] 21.2% | outcome [18]
-2.19%: max response [19]

From PubChem BioAssay (NCATS)
